Where “and” joins values, the source holds several entries; their conditions need not be identical. Identical values can stand only once. Out of some 420,000 compounds screened, about 64,000 (15%) were called active. Inconclusive results (about 27%) are left out. Only a sample is shown. Values without a mark were called inactive. Calls follow the shape of the dose curve; as a rule, active = well fitted inhibition curve with a large enough effect; inconclusive = small, poorly fitted or top-dose-only effect; inactive = flat fitted curve, though single readings scatter.
Experiment: qHTS for Inhibitors of human tyrosyl-DNA phosphodiesterase 1 (TDP1): qHTS in cells in absence of CPT; also: nearly all actives have a fitted effect of over 55% in size
Conditions: DT40 Tdp1-/- hTDP1 cells, no CPT, ATP luminescence, 48 h; activity change, negative = growth inhibition: at 46.2 µM (top of the series)
Excerpt: Human tyrosyl-DNA phosphodiesterase 1 (TDP1) is a novel repair gene, and we propose to use it as a new target for anticancer drug development. TDP1 is not an essential protein, but under treatment with topoisomerase I poison (camptothecin: CPT), TDP1 works as a critical factor for cell survival. To directly identify novel TDP1 inhibitors active in a cellular environment, we have knocked-out the Tdp1 gene in chicken DT40 cells (Tdp1-/-) and generated a complemented counterpart cells that contains a stable transfection of the human TDP1 gene (Tdp1-/-;hTDP1 cells). For the primary screen, Tdp1-/-;hTDP1 cells will be exposed to small molecules in the presence or absence of CPT, and their growth kinetics will be evaluated after 48 hours by measuring ATP activity. […] The hit compounds will then be evaluated in the presence or absence of CPT using Tdp1-/- cells. […] In tertiary assays, biochemical gel-based assays will be used to assess whether the hit compounds specifically target TDP1.
To this end, we have screened this cell line against the MLSMR in two primary screens. In one screen we add CPT and in the other we screen in the absence of CPT; this AID represents the screen where CPT was absent.
NIH Chemical Genomics Center [NCGC]
NIH Molecular Libraries Probe Centers Network [MLPCN]
Assay Submitter (PI): Yves Pommier, NCI
DT40-hTDP1 cells without 20 nM Camptothecin (add 20 microL of DMSO in 1 L of cell culture medium) were dispensed at 400 cells/5microL/well in tissue culture treated 1536-well white wall/solid bottom assay plates (Greiner Bio-One North America, NC, U.S.A.) using a Multidrop Combi 8 channel dispenser (Thermo Fisher, Waltham, MA, USA). 23 nL compounds and controls were transferred using the pin tool (Kalypsys, San Diego, CA, USA) to the assay plates. The assay plates were then incubated at 37 masculineC for a minimum 48 hr. Three microL of Cell Titer Glo solution was added to the plates and incubated at RT in dark for 30 min. Luminescence was read using ViewLux (Perkin Elmer) with 1 sec exposure slow speed, high gain and 2x binning.
% is scaled to controls: 0 for no effect and ±100 for the full control effect; potency is read from the fitted curve at half-maximal effect.

SMILES	Potency	activity change, negative = growth inhibition
O=C(COC(=O)c1cccc(Cl)c1)NC1CCCCCCC1	–	0.239%
Cc1ccccc1N(C(=O)CNC(=O)c1cccs1)C(C(=O)NC1CCCC1)c1ccncc1 (stereo unspecified)	–	-4.76%
CCCNC(=O)c1c(N)n(-c2ccc(S(N)(=O)=O)cc2)c2nc3ccccc3nc12	–	-11.3%
CCN1CCN(C(=O)/C=C\C(=O)O)CC1	–	-12%
Nc1nonc1-n1nnc(C(=O)N/N=C/c2cc(Br)ccc2O)c1CSC1=NCCS1	6.51 µM (active)	–
COCCNc1ncnc2c1ncn2[C@H]1CN(CCN2CCOCC2)C[C@@H](CO)O1	–	-0.749%
O=C(c1ccco1)N1CCN(c2cccc(Cl)c2)CC1	–	-21.5%
O=[N+]([O-])c1ccc(Sc2n[nH]c(-c3ccco3)n2)nc1	–	-13.6%
O=c1[nH]c2cccnc2n1-c1ccc([N+](=O)[O-])cc1	–	28.4%
Fc1ccc(N2CCN(Cc3cnc(Oc4ccc(Br)cc4)s3)CC2)cc1	–	-18.2%
COC(=O)c1noc(C)c1-c1ccnn1C(=O)c1ccc(Cl)cc1	–	3.11%
O=C(NCc1ccco1)c1nc(-c2ccccc2)n(-c2ccccc2)n1	–	-18.6%
CCCS(=O)(=O)NC(=O)C1(C)CCN(C(=O)c2sccc2C)C1 (stereo unspecified)	–	-8.85%
CC(=O)c1cccc(NC(=O)c2cc(C)nn2-c2ccccc2)c1	–	-28.1%
Nc1nc2ncccn2c1-c1ccccc1	–	0.245%
CN(Cc1ccco1)S(=O)(=O)c1nnc(NC(=O)c2ccccc2)s1	–	15.1%
Cc1nc2nc(COc3ccccc3)[nH]n2c(=O)c1C	–	-18.5%
CCN(CC)S(=O)(=O)c1ccc(Cl)c(NC(=O)c2ccncc2)c1	–	-13.3%
CSc1ccccc1NC(=O)CN(C)CC(=O)Nc1cccc(Br)c1	23.1 µM (active)	–
CC[C@]12c3[nH]c4cc(CCC(=O)N(C)C)ccc4c3CCN1C(=O)[C@@H](CC(=O)NCCCN(C)C)C[C@@H]2C(=O)N1CCN(C(=O)c2ccco2)CC1	–	-4.3%
O=C(NCc1ccncc1)NC12CC3CC(CC(C3)C1)C2	–	-16.2%
Cc1cc(C)c2[nH]c(=O)c(CN(Cc3ccccc3)C(=S)NCCCN(C)C)cc2c1	16.4 µM (active)	–
O=S(=O)(Cc1cc(Sc2ccccc2)nc(-c2ccccc2)n1)c1ccccc1	23.1 µM (active)	–
O=C1NC(=O)C(c2ccc(Cl)cc2)N1 (stereo unspecified)	–	19.5%
Cc1ccc(Cc2c(-c3ccco3)nc3ccc(Cl)cn23)cc1	11.6 µM (active)	–
COc1cccc2c1OCC(C(=O)NCc1ccc(Cl)cc1Cl)=C2	–	2.01%

SMILES	Potency	activity change, negative = growth inhibition
COC(=O)CNC(=O)c1ccccc1[N+](=O)[O-]	–	1.91%
Cc1ccccc1C1=NC(C(F)(F)F)(C(F)(F)F)c2c(n(-c3ccc(F)cc3)c(=O)[nH]c2=O)N1	23.1 µM (active)	–
O=C(CN1CCOCC1)N/N=C/c1ccc(-c2ccc(Br)cc2)o1	–	-29.5%
COC(=O)c1ccc(-c2nc3cc(NC(C)=O)ccc3o2)cc1	–	-15%
Cc1noc(C)c1NC(=O)Nc1ccc2c(c1)C(=O)N([C@H](C)CO)C[C@H](C)[C@@H](CN(C)S(=O)(=O)c1cn(C)cn1)O2	–	-2.48%
CCc1nn(CCCN2CCN(c3cccc(Cl)c3)CC2)c(=O)n1CCOc1ccccc1	15 µM (active) and 5.31 µM (active)	–
COc1cc(NC(=S)NCc2ccc(S(N)(=O)=O)cc2)cc(OC)c1	–	-21.2%
Cc1ccc(-n2c(C)cc(/C=N/Nc3ccc([N+](=O)[O-])cn3)c2C)c(C)c1	23.1 µM (active)	–
Cc1cc(NS(=O)(=O)c2ccc(NC(=O)c3cccnc3)cc2)nc(C)n1	–	-9.45%
Oc1ccc(Cl)c2c1CCC2	–	-27%
CC(C)N(Cc1nc(-c2ccc3c(c2)OCO3)no1)CC1CCC(=O)N1 (stereo unspecified)	–	8.55%
Cc1ccccc1OS(=O)(=O)c1cccc([N+](=O)[O-])c1	–	-27.5%
CN1CCCCCC1C(=O)NCCN1Cc2ccccc2OC(c2ccsc2)C1 (stereo unspecified)	–	-4.19%
COC(=O)C1(C(=O)OC)C/C=C\CN(S(=O)(=O)c2ccccc2[N+](=O)[O-])CCC1	16.4 µM (active)	–
CC(=O)NS(=O)(=O)c1ccc2c(c1)Cc1cc(S(=O)(=O)NC(C)=O)ccc1-2	–	-11%
COc1cccc2c(O)cc(=O)n(C)c12	–	-27.5%
Cc1ccc2[nH]c3c(=O)n(Cc4ccccn4)cnc3c2c1	–	-6.59%
O=C(COC(=O)Cn1[nH]c(=O)c2ccccc2c1=O)Nc1c(Cl)cccc1C(F)(F)F	–	-0.552%
Cc1cc(C)nc(NC(=O)c2cccc([N+](=O)[O-])c2)c1	–	-72.1%
O=C(c1cn(-c2ccccc2)nc1-c1cccnc1)N1CCCCC1	–	-1.78%
O=C(NNC1=C(C(=O)C(F)(F)F)CCC1)c1ccncc1	1.64 µM (active)	–
Nc1nc(SCC(=O)NNc2c(Cl)cc(Cl)cc2Cl)n[nH]1	–	-10%
CC(O)c1ccc(OCCN(C)c2ccccn2)cc1 (stereo unspecified)	–	-6.31%
O=c1cc(O)nc(SCc2ccccc2Cl)[nH]1	–	0.667%
COc1ccc(C(=O)Nc2ccc(C3(C#N)CCCC3)cc2)cc1OC	23.1 µM (active)	–

Reference: PubChem BioAssay AID686978 (National Center for Advancing Translational Sciences (NCATS), 2013)
